RBX1-CUL1 inh: human ROC1-CUL1 E3 ligase inhibition | P62877+Q13616 | 140,000 tested, 0.6% active | inhibition, % at 10 µM | in vitro K48 di-Ub FRET, acceptor:donor ratio, 45 min; in the data active = inhibition above about 25%
Starred values were filed as active, the others as inactive. The entries come from a sample that favours hits as a whole.

SMILES	RBX1-CUL1 inh
Cc1ccc(C(=O)N2N=C(c3cccs3)CC2c2ccccc2)cc1 (stereo not given)	2.6
Cc1c(Cl)cccc1N1C(=O)/C(=C/c2cn(CC(=O)O)c3ccccc23)C(=O)NC1=S	80.7*
O=C(c1cn[nH]c1)N1CCOC(Cc2cccc(C(F)(F)F)c2)C1 (stereo not given)	-1.5
O=C1C(=NC2CC2)C(Br)C=NN1c1ccccc1 (stereo not given)	5.7
CCOC(=O)c1ccc(N2C(=O)c3ccc(C(=O)Nc4ccc(O)cc4C(=O)O)cc3C2=O)cc1	69.2*
C=CCOc1ccc(Br)cc1/C=C/c1[nH]c(=O)[nH]c(=O)c1[N+](=O)[O-]	42.3*
CCC(=O)Nc1ccc(-c2nc3c(C)cccc3c(=O)o2)cc1	-4.2
Cc1cnc(C)c(-c2cccc(-c3ccn(Cc4cccnc4)n3)c2)n1	8.5
O=C1NN(c2ccccc2)C(=O)/C1=C/c1cc(Cl)ccc1OCCCOc1ccccc1	4.0
O=C(CC1C(=O)NCCN1CCCc1ccccc1)NCCOc1cccnc1 (stereo not given)	-3.9
CCOc1ccc(OCC)c(N2C(=O)NC(=O)/C(=C\c3ccc(Br)o3)C2=O)c1	76.0*
COc1ccc(S(=O)(=O)Nc2cc(SCc3ccccc3)c(O)c3ccccc23)cc1	2.1
N#C/C(=C/c1ccc([N+](=O)[O-])o1)C(=O)O	73.2*
Cc1cc(C)cc(N2C(=O)NC(=O)/C(=C\c3ccc(Br)o3)C2=O)c1	94.1*
COc1ccc(C=C2C(=O)c3ccccc3C2=O)cc1O	-2.0
COC(=O)c1cc(NC(=O)CSc2nnc(Cc3ccccc3)o2)ccc1Cl	10.6
CCC1CN(CC(=O)NC2CCN(Cc3ccccc3)CC2)Cc2cc(OC)ccc2O1 (stereo not given)	-2.7
O=C(c1cc[n+]([O-])cc1)N1CCCC(CO)(Cc2ccccc2)C1 (stereo not given)	-2.6
Oc1ccc(N=Nc2n[nH]c(C(F)(F)F)n2)cc1	-10.6
CSC1=NC(=O)C(C(c2ccc(Cl)cc2)C2C(=O)N=C(SC)NC2=O)C(=O)N1 (stereo not given)	-4.1
COc1ccc(NS(=O)(=O)c2ccc3c(c2)[C@H]2C=CC[C@H]2[C@@H](c2ccc(C(=O)O)cc2)N3)cc1	96.7*
Cc1ccc2c(c1)nnn2S(=O)(=O)c1ccc(C(C)(C)C)cc1	0.0
COc1ccc(Cl)cc1/C=C1\C(=O)NC(=S)N(c2ccc(C)cc2C)C1=O	1.5
O=C1NC(=S)N(c2ccccc2)C(=O)/C1=C\c1ccc(-c2ccc(F)cc2)o1	2.5
O=C1CC(c2ccccc2)CC(=O)C1C=NCCCO (stereo not given)	4.1
SMILES	RBX1-CUL1 inh
CC1=NC(=O)C(C(=O)/C=C/c2ccccc2)=C(C)C1	1.0
COC(=O)c1cc(NC(=O)Cc2cccs2)cc(C(=O)OC)c1	56.2*
COc1ccc(N2C(=O)C3CSCN3C2=S)cc1 (stereo not given)	7.3
Cc1[nH]nc2c1C(c1ccc(-c3ccccc3C#N)o1)C(C#N)C(=N)O2 (stereo not given)	-11.2
COc1ccc(OC)c(NC(=O)c2c(NCc3ccc(OC)c(OC)c3)sc3c2CCC3)c1	2.6
CC(Oc1ccccc1)C(=O)N=C1C(=O)N(c2ccccc2)N(C)C1C (stereo not given)	-1.3
ClC1c2ccccc2OC2(CCCCC2)C1Cl (stereo not given)	-0.4
CC(=O)C(Sc1ccc(C)cc1)C(C)=O	-3.3
COC(=O)c1ccc(C2Nc3ccccc3-c3nnc(SCc4ccc(C)cc4)nc3O2)cc1 (stereo not given)	-3.3
O=C(O)Cc1ccccc1Sc1cccc(C(F)(F)F)c1	-1.4
Oc1ccc(NCc2ccccc2OCc2ccccc2)cc1	6.5
COc1ccc(NC(=O)c2nn(C)c3c2CSc2ccc(C)cc2-3)cc1OC	6.2
N#CCN1c2cccc3cccc(c23)S1(=O)=O	8.0
Cn1c(=Nc2ccccc2)ssc1=Nc1ccccc1	9.8
Cc1c(C(=O)NCc2cc3cc(Cl)ccc3[nH]2)c(-c2ccccc2)nn1-c1ccccc1	7.2
O=C1NC(=S)N(c2ccc(F)cc2)C(=O)/C1=C\c1ccc(N2CCOCC2)o1	-3.6
Cc1ccc(N=c2[n-][n+](C)c3c(C)ncc(C)n23)cc1	1.8
Cc1cccc(N2C(=O)/C(=C/c3cccn3-c3cccc(C(F)(F)F)c3)C(=O)NC2=S)c1	0.4
CCn1c(COc2ccc(OC)cc2)nnc1SCC(=O)Nc1ccc(Cl)cc1	0.4
O=C(O)c1cccc(N=C2C(=O)N(c3ccc(Cl)cc3Cl)C(=O)C2Cl)c1 (stereo not given)	-6.8
CCc1ccc(-n2nnc(C(=O)Nc3ccc(C)cc3C)c2C)cc1	2.5
Nc1cc(C(F)(F)F)ccc1Sc1ccccc1C(=O)O	6.9
COC(=O)c1cc(-c2ccc(/C=C3/C(=O)NN(c4ccc(C)cc4)C3=O)o2)ccc1Cl	13.0
Nc1c(C=C2C=C(Cl)C(=O)C(Cl)=C2)c(=O)nc2sc(C34CC5CC(CC(C5)C3)C4)nn12	75.9*
O=C(c1cc(COc2cccc(C(F)(F)F)c2)[nH]n1)N1CCCC(CO)C1 (stereo not given)	-7.7
SMILES	RBX1-CUL1 inh
Cc1nc2ccccc2n(CC(=O)c2ccc(Br)cc2)c1=O	-6.7
CN=C1CC=C(Br)C=C(C(=O)/C=C/c2ccc(Cl)cc2)C1=O	63.4*
COc1cc(N2CCCC2)c(OC)cc1C=C1C(=O)c2ccccc2C1=O	48.2*
CCOc1ccc(S(=O)(=O)Nc2cc(SCC(=O)O)c(O)c3ccccc23)cc1	43.5*
COc1ccc(OC)c(/C=N/NC(=O)c2cc3ccccc3o2)c1	8.7
CCc1nnc(NC(=O)CCSCCC(=O)Nc2nnc(CC)s2)s1	37.1*
COc1cc(CN2CCCC(CO)(Cc3ccc(F)cc3)C2)cc2c1OCO2 (stereo not given)	6.4
Cc1ccc(Sc2cc(NS(=O)(=O)c3ccccc3)c3ccccc3c2O)cc1	70.1*
Cc1ccc2nc(/C(C#N)=C/c3ccccc3Cl)[nH]c2c1	-1.3
CNC(=O)C1CCN(Cc2ccccc2)CC1	0.5
Cc1ccn(CCC(=O)N2CCc3c(cnc(C)c3CNC(=O)/C=C/c3cccs3)C2)n1	-6.6
COC(=O)CNC(=O)Cc1c2c(n(Cc3ccccc3)c1C)CCCC2=O	0.6
COc1cccc(C2SCCCS2)c1O	8.2
N=c1c2sc3nc(-c4cccs4)cc(C(F)(F)F)c3c2ncn1N	38.7*
Cc1cccc(C2=NN3C(=N)/C(=C\c4ccc([N+](=O)[O-])o4)C(=O)N=C3S2)c1	106.4*
O=C(c1ccc(OC2CCN(C(=O)C3CC3)CC2)cc1)N1CCN(c2ccccn2)CC1	-3.0
Cc1cccc(N2C(=O)/C(=C/c3cccn3-c3cccc(C(=O)O)c3)C(=O)NC2=S)c1	14.9
CN(C)c1cc[n+](Cc2ccccn2)cc1	0.1
COc1ccc(CNc2c(F)c(F)c3nc4c(cc3c2F)c(-c2ccccc2)nn4C)cc1	95.6*
O=C(Cc1ccc(Cl)cc1)NNC(=O)C1C2CCC(C2)C1C(=O)O (stereo not given)	1.2
Cc1cccc(N2C(=O)/C(=C/c3cccn3-c3ccc(Cl)cc3)C(=O)NC2=S)c1C	-1.6
CCc1ccc(N2C(=O)/C(=C/c3cccn3-c3cccc(C(=O)O)c3)C(=O)NC2=S)cc1	21.5
COC(=O)c1ccc(CNCCC2CCC(=O)N2Cc2ccc(C)cc2)cc1 (stereo not given)	0.0
CNC(=O)CCCCCN1C(=O)c2ccccc2C1=O	8.9
O=C(OC(C(=O)c1ccccc1)c1ccccc1)c1ccccc1Br (stereo not given)	2.4
Cc1n[nH]c(C)c1Sc1ccccc1N=Cc1ccc(-c2ccccc2Cl)o1	-2.6
CN(C)c1ccc(/C=C2/OC(=S)NC2=S)cc1	26.3*
